Source: PubChem
ADAM17 inh: ADAM17 inhibition, QFRET primary screen | P78536 | recombinant ADAM17, EDANS/DABCYL FRET peptide cleavage | inhibition, % at 6.95 µM | actives 0.83% (n = 370,000) | AID 720648;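 active = inhibition above the mean of compounds lying between control limits plus 3 SD, set per campaign, cut at about 8.5% in these data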;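 note: 0% = DMSO-only wells as the low control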
CendR NRP1 mod: alters CendR peptide binding to human NRP-1; FAM-RPARPAR peptide binding to NRP-1, fluorescence polarization; inhibition, % at 25 µM; actives 0.85% (n = 360,000);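 active = inhibition or corrected inhibition above about 18%, plus a signal ratio from 0.5 to 1.5, limit read from the data, passing the limit was not always enough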
HGIII-sPLA2 inh: Blocks human group III sPLA2 activity. Q9NZ20. QFRET BODIPY PC-A2 liposome hydrolysis, fluorescence. inhibition, % at 12.2 µM. actives 0.56% (n = 370,000). AID 743126;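 active = inhibition above mean plus 3 SD of compounds lying within the high and low control bounds, cut at about 19% in these data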;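 note: 0% = median of test compound wells and 100% = no enzyme DMSO wells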
ADAM10 inh: ADAM10 inhibition, QFRET primary screen; O14672; recombinant ADAM10, EDANS/DABCYL FRET peptide cleavage, 3 h; inhibition, % at 7 µM; actives 0.62% (n = 370,000);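 active = inhibition above a per-campaign cutoff equal to the mean of compounds falling between control-based bounds plus 3 SD, cut at about 20% in these data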;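 note: 0% = DMSO wells while the 100% control is not disclosed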
proKLK7 act: activators of human kallikrein-7 zymogen; P49862; purified proKLK7, EDANS-DABCYL substrate fluorescence; 100% is mature enzyme control, 0% vehicle; activation, % at 7 µM; actives 0.9% (n = 370,000);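 active = activation above the mean of all tested compounds plus 3 SD, computed per campaign excluding outliers beyond control limits, cut at about 13% in these data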
Target sequence (P49862 whole entry, looked up): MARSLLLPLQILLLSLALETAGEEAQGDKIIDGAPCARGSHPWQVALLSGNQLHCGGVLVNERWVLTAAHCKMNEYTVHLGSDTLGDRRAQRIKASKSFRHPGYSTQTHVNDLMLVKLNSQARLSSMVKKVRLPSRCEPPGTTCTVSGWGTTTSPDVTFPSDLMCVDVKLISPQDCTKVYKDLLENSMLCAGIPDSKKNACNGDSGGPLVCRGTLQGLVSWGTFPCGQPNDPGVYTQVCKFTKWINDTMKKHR
hGIII sPLA2 conf: human GIII-sPLA2 inhibition, confirmation; shares compounds with HGIII-sPLA2 inh; recombinant hGIII-sPLA2, BODIPY PC-A2 QFRET fluorescence; inhibition, % at 12.2 µM; actives 34% (n = 2,000); AID 743280;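 active = mean inhibition across triplicates above the hit cutoff set in the earlier primary screen, cut at about 19% in these data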;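 note: 0% = enzyme with DMSO and 100% = DMSO wells lacking enzyme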
BODIPY interf: 535nm fluorescence interference, HGIII-sPLA2 counter-screen | shares compounds with HGIII-sPLA2 inh | BODIPY FL product fluorescence interference, QFRET | inhibition, % at 12.2 µM | actives 8.5% (n = 2,000) | AID 743282;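 active = average inhibition above the solvent-only control mean plus 3 SD, cut at about 6% in these data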;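 note: 0% = DMSO with substrate plus product and 100% = DMSO with substrate alone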
BODIPY interf DR: 535nm optical interference dose response, HGIII-sPLA2 counter-screen; shares compounds with HGIII-sPLA2 inh; BODIPY FL product fluorescence interference, cell-free; IC50, µM; 240 tested, under 10 active; AID 743455;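 active = IC50 at or below 10 µM; inactive = IC50 above 10 µM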
* = called active by the depositor; · = not tested or not shown. Hits are enriched below; roughly 3.4% of the tested compounds scored in any of these assays.

SMILES	ADAM17 inh	CendR NRP1 mod	HGIII-sPLA2 inh	ADAM10 inh	proKLK7 act	hGIII sPLA2 conf	BODIPY interf	others
CC(Oc1ccc(Cl)cc1)C(=O)NNC(=S)NC(=O)c1ccco1 (centres undefined)	4	16	28*	18	0	36*	-1	BODIPY interf DR=>122
O=C(Nc1ccccc1)Nc1ccc(Nc2ccccc2)cc1	-2	12	25*	11	-1	6	0
O=C(NCc1ccccc1)Nc1ccccc1C(=O)N1CCCC1	-3	·	13	-7	-1	·	·
FC(F)(F)Oc1ccc(Cn2ccc3ccc(-c4ccc5ccn(Cc6ccc(OC(F)(F)F)cc6)c5c4)cc32)cc1	-13	·	-7	-24	-2	·	·
C=CCn1c(=S)[nH]c2nc3c(cc2c1=O)CCCC3	-6	7	23*	-12	0	12	-1
OC(COCc1ccc(Cl)cc1)CN1CCc2ccccc2C1 (centres undefined)	-4	-4	23*	-14	0	0	-22
CCc1ccc(-n2cc(-c3ccc([N+](=O)[O-])cc3)[nH]c2=S)cc1	-1	6	1	6	0	·	·
CCN(CC)C(=O)/C=C/c1ccccc1	-3	21	20*	-1	-1	-3	-4
Nc1c(C(=O)O)ccc2c1C(=O)c1ccccc1C2=O	1	5	-1	1	0	·	·
CCOC(=O)c1c(C)n(-c2ccc(F)cc2)c2ccc(O)cc12	·	10	·	·	·	·	·
CCC(Nc1ccc(OC)cc1)C(=O)N/N=C/c1ccc([N+](=O)[O-])cc1 (centres undefined)	-6	-2	20*	-1	0	16	-5
CCOc1ccc(CSC(=N)N)cc1[N+](=O)[O-]	-2	-4	22*	-2	0	2	0
Cc1c(Cl)c(C(=O)NNC(=S)NCc2ccco2)nn1C	-6	2	35*	7	0	41*	-2	BODIPY interf DR=>122
Cc1cccc(NC(=O)n2ccc3ccc(-c4ccc5cc[nH]c5c4)cc32)c1	-44	·	-11	-118	-4	·	·
CC(C)Sc1cc(N2CCCC2)nc(-c2ccccc2Cl)n1	-6	7	22*	3	0	3	-7
CCc1c(C)sc(NC(=O)c2cccs2)c1C#N	-31	-55	20*	-132	1	25*	-3
CN(C)c1cccc(/C=C2\CC3(OC(=O)c4ccc(F)cc4)CCCN2C3)c1 (centres undefined)	0	·	14	1	0	·	·
CN(C)c1ccc(/C=N\Nc2nc(-c3ccccc3)cc(=O)[nH]2)cc1	-8	13	20*	-13	-1	7	2
N#Cc1c(-c2cccs2)cc(C2CC2)nc1SCC(N)=O	-4	-1	35*	-9	-1	12	-2
COc1ccccc1CNCC(=O)NCc1ccc(C)cc1	-6	-7	2	-13	-1	·	·
O=C1c2[nH]nc(-c3ccccc3)c2C(c2ccc(F)cc2)N1Cc1ccccc1 (centres undefined)	6	·	-14	15	0	·	·
S=C(N/N=C/c1cccs1)NC1CC2CCC1C2 (centres undefined)	-9	12	28*	-4	-1	36*	3	BODIPY interf DR=>122
CC[C@]12c3[nH]c4cc(CCC(=O)N(C)C)ccc4c3CCN1C(=O)[C@@H](CC(=O)NCCCOC)C[C@@H]2C(=O)N1CCN(C(=O)C2CC2)CC1	1	2	5	-11	0	·	·
Cc1ccc(CNC(=O)c2c(-c3ccccc3)sc3ccccc23)o1	-2	-9	3	3	0	·	·
COC(=O)[C@]12C[C@H](CC(=O)N3CCN(C(=O)C4CC4)CC3)C(=O)N(Cc3ccc4c(c3)OCO4)C1=C[C@H](COCc1ccccc1)O[C@@H]2C	-5	·	3	-10	1	·	·
SMILES	ADAM17 inh	CendR NRP1 mod	HGIII-sPLA2 inh	ADAM10 inh	proKLK7 act	hGIII sPLA2 conf	BODIPY interf	others
O=C(Cn1cccc1C(=O)c1ccccc1)NCCCc1ccccc1	2	-7	-6	3	0	·	·
CCc1cc(C(=O)Nc2nc(-c3ccccn3)cs2)sc1C	-4	-21	21*	-33	0	25*	3
Cc1ccc2c(c1)/C(=C/c1ccccc1C)C(=O)N2	2	8	-11	0	0	·	·
Cc1cccc(NC(=O)CCS(=O)(=O)c2ccccc2)c1C	-2	·	12	-11	0	·	·
CCOc1ccc2c(c1)-c1c(ssc1=S)C(C)(C)N2C(=O)CSC1=NCCS1	2	0	36*	11	0	20*	-8
CNC(=S)NNC(=O)Cc1ccc(O)cc1	-1	-7	26*	-9	-1	6	-3
NC(=O)C1CC(=O)N(c2ccc(OCc3ccc(Cl)cc3)cc2)C1 (centres undefined)	-1	3	20*	-6	0	12	-8
CCCOc1cccc(OCC(=O)Nc2nc3ccccc3[nH]2)c1	-3	-9	25*	7	0	14	-3
CN1/C(=C/C(=S)NC(=O)C2(C)CC2(Cl)Cl)C(C)(C)c2ccccc21 (centres undefined)	7	-29	27*	10	0	8	3
O=C(/C=C/c1cccs1)NC(=S)NNC(=O)Cc1cccs1	-1	29*	29*	7	-1	39*	-7	BODIPY interf DR=>122
Cc1cccc(NC(=O)C2CCN(c3ncccn3)CC2)c1C	-6	·	2	-19	0	·	·
O=C(c1ccc(F)cc1Cl)N(Cc1ccccn1)CC1CCCO1 (centres undefined)	-2	·	7	1	0	·	·
Cc1cccc(NC(=O)c2nc[nH]c2C(=O)NCCCCCNC(=O)OC(C)(C)C)c1	0	-2	-4	-2	0	·	·
CCC(NC(=O)c1ccc2c(ccn2Cc2cccc(-c3ccccc3C(=O)O)c2)c1)c1ccccc1 (centres undefined)	-9	·	-21	-8	-1	·	·
CCCn1c(NC(=S)Nc2ccccc2)nc2ccccc21	-1	6	37*	-12	0	48*	6	BODIPY interf DR=>122
NC(Cc1ccc(Cl)cc1)c1csc(Nc2cc(Oc3ccccc3)ncn2)n1 (centres undefined)	-2	-9	27*	-1	-1	20*	-13
Nc1ccc(-n2nc3ccccc3n2)cc1	-45	7	5	-154	0	·	·
CC(=O)Nc1cccc2ncccc12	-2	0	24*	3	0	1	-6
COc1ccc(-c2nnn3c2Cn2c4ccccc4c(=O)n2[C@@H](C(C)C)C3)cc1	-35	·	6	-139	1	·	·
